In experiment [1] the target is T1, Serine/threonine-protein kinase haspin (Homo sapiens) (UniProt Q8TF76).
T1 sequence (whole entry): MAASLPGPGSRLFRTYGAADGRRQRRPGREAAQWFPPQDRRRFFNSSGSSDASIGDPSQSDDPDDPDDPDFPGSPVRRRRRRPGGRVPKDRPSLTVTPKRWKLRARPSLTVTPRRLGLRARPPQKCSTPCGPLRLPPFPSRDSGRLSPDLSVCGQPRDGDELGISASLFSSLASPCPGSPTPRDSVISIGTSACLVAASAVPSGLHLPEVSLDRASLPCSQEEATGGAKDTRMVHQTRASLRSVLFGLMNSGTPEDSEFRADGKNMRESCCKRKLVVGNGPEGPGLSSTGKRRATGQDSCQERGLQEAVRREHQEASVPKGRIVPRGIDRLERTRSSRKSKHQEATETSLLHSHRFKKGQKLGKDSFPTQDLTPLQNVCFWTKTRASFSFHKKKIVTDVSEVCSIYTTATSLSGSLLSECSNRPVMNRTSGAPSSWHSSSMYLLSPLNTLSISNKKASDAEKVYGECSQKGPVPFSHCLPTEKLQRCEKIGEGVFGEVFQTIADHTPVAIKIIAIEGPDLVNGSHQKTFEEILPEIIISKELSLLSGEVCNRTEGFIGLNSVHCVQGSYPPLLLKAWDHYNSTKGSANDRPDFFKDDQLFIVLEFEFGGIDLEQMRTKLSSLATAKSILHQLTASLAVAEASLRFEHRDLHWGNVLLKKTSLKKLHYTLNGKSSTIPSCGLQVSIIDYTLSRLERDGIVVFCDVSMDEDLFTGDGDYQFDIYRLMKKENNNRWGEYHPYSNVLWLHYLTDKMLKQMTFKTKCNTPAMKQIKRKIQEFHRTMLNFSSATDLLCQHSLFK
The note with it: at 1 µM.

The target of experiment [2] is T1, Serine/threonine-protein kinase haspin (Homo sapiens). The note with it: at 10 µM.
For experiment [3], the target named is Tyrosine-protein kinase HCK (Homo sapiens) (UniProt P08631). As to conditions: at 1 µM; call rule not given here.
The target is the same in experiment [4]. The note with it: at 10 µM.
For experiment [5] the target is unchanged. The note with it: at 1 µM. The source holds these as a separate data set.
Experiment [6] shares this target. The note with it: at 10 µM. This is another data set of the same source.
Experiment [7] addresses Insulin-like growth factor 1 receptor (Homo sapiens) (UniProt P08069). The note with it: at 1 µM.
Experiment [8] shares this target. The note with it: at 10 µM.
The target in experiment [9] is T2, Protein kinase C zeta type (Homo sapiens) (UniProt Q05513).
T2 sequence (whole entry): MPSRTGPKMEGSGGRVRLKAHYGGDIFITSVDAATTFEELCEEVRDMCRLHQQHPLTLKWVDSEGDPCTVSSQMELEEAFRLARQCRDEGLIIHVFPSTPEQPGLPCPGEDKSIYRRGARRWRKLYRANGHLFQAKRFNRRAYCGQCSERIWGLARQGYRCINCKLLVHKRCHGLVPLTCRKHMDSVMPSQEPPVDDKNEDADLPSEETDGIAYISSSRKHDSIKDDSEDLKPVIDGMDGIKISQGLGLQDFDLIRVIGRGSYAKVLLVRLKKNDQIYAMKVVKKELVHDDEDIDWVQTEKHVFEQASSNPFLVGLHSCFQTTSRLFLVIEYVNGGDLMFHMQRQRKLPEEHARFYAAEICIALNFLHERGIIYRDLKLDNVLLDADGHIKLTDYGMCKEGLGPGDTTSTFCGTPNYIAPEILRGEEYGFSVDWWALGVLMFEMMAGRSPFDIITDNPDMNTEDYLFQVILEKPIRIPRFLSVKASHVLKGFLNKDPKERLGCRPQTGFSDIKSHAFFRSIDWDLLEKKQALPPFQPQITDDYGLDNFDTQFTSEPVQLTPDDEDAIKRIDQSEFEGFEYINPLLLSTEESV
The note with it: at 10 µM.

Experiment [10] concerns the target Protein kinase C theta type (Homo sapiens) (UniProt Q04759). As to conditions: at 1 µM.
Experiment [11] shares this target. As to conditions: at 10 µM.
Experiment [12] addresses T3, Protein kinase C iota type (Homo sapiens) (UniProt P41743).
T3 sequence (whole entry): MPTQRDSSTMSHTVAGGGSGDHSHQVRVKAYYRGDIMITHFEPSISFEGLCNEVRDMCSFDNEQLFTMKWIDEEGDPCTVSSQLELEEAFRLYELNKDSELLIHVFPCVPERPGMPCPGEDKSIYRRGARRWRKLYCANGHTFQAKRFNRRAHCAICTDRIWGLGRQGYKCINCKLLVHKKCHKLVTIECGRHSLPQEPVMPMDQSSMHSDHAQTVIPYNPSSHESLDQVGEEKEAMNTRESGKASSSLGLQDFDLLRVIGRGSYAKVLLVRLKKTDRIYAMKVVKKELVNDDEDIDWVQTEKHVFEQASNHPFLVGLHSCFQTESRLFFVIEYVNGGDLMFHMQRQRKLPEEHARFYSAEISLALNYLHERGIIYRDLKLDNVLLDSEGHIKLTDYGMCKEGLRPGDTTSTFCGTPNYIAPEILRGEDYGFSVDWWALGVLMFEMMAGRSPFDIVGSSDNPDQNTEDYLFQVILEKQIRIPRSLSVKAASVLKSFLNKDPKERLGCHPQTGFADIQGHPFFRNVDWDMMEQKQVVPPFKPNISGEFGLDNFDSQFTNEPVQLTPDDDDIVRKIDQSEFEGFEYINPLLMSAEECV
The note with it: at 1 µM.

Experiment [13] has as its target T3, Protein kinase C iota type (Homo sapiens). As to conditions: at 10 µM.
In experiment [14] the target is T4, Serine/threonine-protein kinase D2 (Homo sapiens) (UniProt Q9BZL6).
T4 sequence (whole entry): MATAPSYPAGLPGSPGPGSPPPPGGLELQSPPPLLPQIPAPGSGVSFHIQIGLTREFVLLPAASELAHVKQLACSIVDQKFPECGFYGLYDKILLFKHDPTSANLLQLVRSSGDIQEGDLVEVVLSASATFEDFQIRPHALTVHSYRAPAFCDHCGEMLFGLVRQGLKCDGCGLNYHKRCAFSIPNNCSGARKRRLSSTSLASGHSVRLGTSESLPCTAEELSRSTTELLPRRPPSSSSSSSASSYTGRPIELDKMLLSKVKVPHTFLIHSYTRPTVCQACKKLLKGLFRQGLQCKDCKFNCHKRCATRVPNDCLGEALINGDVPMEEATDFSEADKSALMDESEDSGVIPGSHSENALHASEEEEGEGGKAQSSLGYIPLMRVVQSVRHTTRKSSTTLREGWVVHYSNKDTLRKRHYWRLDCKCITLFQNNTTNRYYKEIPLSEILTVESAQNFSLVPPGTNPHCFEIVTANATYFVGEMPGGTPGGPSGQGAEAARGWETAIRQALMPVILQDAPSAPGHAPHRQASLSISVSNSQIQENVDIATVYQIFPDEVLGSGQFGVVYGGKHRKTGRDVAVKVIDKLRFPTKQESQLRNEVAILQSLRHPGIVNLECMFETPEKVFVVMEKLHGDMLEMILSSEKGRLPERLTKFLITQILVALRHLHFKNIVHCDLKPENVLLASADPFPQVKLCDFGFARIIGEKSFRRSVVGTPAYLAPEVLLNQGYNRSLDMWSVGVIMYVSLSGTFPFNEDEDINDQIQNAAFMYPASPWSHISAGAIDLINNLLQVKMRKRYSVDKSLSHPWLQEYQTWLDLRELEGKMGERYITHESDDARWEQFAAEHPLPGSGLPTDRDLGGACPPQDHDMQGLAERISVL
As to conditions: at 1 µM.

Experiment [15] concerns the target T4, Serine/threonine-protein kinase D2 (Homo sapiens). As to conditions: at 10 µM.
Experiment [16] concerns the target Protein kinase C eta type (Homo sapiens) (UniProt P24723). As to conditions: at 1 µM.
For experiment [17] the target is unchanged. As to conditions: at 10 µM.
The target in experiment [18] is T5, Serine/threonine-protein kinase D1 (Homo sapiens) (UniProt Q15139).
T5 sequence (whole entry): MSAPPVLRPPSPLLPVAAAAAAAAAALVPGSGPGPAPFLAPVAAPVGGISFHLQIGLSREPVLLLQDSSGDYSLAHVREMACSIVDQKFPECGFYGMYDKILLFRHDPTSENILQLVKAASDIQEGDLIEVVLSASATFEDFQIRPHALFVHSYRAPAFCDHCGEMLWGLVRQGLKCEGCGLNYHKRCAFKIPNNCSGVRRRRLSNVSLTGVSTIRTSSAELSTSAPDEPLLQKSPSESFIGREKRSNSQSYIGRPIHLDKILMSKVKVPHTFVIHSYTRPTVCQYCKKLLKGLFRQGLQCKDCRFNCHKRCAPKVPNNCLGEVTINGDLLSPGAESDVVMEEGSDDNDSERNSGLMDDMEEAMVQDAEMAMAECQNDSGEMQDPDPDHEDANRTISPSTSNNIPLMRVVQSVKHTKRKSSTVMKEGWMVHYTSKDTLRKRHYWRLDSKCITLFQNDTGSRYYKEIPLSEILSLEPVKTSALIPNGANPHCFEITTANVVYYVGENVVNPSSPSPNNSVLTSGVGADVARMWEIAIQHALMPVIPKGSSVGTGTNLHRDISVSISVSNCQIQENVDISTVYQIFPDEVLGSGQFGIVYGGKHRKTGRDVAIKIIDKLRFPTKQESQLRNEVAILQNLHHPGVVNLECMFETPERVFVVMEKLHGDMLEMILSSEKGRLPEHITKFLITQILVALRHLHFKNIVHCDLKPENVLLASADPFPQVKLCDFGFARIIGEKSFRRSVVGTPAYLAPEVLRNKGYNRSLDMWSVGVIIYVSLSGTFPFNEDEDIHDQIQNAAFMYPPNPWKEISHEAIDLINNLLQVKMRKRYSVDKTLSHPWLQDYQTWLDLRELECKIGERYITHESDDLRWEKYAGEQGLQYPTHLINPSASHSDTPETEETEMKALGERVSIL
The note with it: at 1 µM.

In experiment [19] the target is T5, Serine/threonine-protein kinase D1 (Homo sapiens). As to conditions: at 10 µM.
In experiment [20] the target is Homeodomain-interacting protein kinase 3 (Homo sapiens) (UniProt Q9H422). As to conditions: at 10 µM.
Sequence of Homeodomain-interacting protein kinase 3 (Homo sapiens) (Q9H422 whole entry, looked up): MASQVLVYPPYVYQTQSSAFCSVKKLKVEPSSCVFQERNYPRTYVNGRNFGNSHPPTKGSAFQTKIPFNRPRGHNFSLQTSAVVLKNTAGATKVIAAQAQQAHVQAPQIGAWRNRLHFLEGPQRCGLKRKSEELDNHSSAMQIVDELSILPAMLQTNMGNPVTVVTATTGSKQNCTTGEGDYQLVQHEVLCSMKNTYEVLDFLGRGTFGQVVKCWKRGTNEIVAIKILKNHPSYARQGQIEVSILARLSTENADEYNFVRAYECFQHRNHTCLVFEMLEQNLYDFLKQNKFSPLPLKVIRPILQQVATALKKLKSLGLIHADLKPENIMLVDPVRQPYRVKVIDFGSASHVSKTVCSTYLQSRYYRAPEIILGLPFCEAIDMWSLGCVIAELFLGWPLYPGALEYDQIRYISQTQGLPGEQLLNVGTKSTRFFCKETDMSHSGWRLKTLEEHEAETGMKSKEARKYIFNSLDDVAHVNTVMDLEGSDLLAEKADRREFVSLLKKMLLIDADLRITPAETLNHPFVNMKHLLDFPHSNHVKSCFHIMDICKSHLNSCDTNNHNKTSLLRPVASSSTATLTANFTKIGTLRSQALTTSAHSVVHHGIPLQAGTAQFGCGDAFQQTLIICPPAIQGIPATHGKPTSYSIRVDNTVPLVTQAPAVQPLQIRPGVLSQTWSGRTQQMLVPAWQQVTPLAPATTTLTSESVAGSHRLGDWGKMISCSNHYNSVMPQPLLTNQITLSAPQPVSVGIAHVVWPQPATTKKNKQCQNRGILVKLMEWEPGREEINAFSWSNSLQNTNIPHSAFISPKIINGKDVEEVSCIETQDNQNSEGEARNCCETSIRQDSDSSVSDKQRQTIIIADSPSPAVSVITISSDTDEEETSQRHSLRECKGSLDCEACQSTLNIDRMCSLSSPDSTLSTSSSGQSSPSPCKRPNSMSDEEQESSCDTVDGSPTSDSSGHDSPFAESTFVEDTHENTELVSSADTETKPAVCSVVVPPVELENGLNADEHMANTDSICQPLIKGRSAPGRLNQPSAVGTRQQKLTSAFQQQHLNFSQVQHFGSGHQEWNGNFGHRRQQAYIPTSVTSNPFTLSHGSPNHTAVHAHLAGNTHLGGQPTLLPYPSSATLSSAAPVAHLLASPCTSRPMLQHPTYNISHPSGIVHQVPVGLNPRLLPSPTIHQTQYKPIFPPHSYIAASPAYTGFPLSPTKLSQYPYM

Sequence of Tyrosine-protein kinase HCK (Homo sapiens) (P08631 2-526 limits assumed): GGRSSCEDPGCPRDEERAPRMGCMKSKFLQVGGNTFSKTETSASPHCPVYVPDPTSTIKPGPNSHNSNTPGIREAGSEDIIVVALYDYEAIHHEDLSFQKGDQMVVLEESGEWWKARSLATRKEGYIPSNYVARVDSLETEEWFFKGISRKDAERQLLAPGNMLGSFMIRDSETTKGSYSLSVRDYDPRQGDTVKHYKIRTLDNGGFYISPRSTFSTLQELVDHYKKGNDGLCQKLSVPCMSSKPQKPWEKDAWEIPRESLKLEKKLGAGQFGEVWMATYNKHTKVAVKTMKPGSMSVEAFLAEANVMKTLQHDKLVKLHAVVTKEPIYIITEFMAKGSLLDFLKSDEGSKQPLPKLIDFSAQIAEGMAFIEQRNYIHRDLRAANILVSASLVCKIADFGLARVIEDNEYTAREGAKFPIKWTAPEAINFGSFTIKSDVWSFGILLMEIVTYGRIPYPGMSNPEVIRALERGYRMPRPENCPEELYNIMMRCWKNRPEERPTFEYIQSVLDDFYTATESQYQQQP
Sequence of Insulin-like growth factor 1 receptor (Homo sapiens) (P08069 31-736 limits assumed): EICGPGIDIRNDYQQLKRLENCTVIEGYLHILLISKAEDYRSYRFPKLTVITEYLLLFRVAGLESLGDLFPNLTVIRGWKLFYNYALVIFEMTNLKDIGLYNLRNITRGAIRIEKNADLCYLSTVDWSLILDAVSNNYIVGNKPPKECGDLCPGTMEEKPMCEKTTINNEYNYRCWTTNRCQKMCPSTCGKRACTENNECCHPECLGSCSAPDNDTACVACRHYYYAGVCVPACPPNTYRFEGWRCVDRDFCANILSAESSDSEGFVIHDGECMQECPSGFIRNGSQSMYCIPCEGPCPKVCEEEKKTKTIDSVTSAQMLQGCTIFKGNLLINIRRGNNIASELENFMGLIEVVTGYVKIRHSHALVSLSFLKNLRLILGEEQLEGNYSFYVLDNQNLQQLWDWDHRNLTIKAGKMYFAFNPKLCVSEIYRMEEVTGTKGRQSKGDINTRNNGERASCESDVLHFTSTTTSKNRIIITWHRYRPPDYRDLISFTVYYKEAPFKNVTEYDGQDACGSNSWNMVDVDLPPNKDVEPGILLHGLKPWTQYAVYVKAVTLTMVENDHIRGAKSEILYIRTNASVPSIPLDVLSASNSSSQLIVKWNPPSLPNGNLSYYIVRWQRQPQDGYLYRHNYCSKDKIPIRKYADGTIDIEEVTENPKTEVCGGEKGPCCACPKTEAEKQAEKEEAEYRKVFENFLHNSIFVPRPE
Sequence of Insulin-like growth factor 1 receptor (Homo sapiens) (P08069 741-1367 limits assumed): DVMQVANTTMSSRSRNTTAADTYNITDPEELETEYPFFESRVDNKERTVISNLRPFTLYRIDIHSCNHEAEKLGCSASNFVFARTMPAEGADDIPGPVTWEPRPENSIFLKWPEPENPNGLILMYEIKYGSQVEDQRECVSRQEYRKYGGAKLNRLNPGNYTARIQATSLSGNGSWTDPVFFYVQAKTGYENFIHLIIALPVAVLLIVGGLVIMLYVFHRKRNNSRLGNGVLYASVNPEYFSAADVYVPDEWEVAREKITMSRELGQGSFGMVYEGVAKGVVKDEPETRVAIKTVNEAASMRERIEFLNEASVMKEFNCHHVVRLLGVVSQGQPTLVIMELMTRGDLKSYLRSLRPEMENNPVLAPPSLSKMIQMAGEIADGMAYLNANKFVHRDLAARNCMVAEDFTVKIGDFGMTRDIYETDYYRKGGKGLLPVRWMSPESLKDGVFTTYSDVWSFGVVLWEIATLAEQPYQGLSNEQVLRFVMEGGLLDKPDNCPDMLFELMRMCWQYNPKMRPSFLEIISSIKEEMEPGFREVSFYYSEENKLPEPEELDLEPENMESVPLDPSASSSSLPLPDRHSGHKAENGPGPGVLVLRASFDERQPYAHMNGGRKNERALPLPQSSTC
Sequence of Protein kinase C theta type (Homo sapiens) (Q04759 whole entry, looked up): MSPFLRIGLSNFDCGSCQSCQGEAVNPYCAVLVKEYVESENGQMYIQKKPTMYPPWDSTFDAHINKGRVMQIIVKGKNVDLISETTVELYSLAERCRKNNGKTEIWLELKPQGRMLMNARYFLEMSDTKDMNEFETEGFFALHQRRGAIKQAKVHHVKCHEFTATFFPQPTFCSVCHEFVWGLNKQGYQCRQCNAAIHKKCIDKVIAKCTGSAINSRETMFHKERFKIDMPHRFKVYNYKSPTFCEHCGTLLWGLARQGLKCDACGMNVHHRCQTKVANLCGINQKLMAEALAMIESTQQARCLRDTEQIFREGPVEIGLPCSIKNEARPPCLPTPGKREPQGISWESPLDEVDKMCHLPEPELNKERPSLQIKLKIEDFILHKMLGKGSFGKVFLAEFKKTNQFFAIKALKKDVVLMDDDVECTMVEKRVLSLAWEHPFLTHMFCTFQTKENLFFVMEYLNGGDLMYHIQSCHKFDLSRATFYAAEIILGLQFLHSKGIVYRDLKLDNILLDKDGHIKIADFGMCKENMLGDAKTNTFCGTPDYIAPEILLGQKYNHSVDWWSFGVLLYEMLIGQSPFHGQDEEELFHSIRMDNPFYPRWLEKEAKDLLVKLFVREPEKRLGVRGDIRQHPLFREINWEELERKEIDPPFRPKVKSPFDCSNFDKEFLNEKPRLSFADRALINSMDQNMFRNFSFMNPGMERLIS
Sequence of Protein kinase C eta type (Homo sapiens) (P24723 whole entry): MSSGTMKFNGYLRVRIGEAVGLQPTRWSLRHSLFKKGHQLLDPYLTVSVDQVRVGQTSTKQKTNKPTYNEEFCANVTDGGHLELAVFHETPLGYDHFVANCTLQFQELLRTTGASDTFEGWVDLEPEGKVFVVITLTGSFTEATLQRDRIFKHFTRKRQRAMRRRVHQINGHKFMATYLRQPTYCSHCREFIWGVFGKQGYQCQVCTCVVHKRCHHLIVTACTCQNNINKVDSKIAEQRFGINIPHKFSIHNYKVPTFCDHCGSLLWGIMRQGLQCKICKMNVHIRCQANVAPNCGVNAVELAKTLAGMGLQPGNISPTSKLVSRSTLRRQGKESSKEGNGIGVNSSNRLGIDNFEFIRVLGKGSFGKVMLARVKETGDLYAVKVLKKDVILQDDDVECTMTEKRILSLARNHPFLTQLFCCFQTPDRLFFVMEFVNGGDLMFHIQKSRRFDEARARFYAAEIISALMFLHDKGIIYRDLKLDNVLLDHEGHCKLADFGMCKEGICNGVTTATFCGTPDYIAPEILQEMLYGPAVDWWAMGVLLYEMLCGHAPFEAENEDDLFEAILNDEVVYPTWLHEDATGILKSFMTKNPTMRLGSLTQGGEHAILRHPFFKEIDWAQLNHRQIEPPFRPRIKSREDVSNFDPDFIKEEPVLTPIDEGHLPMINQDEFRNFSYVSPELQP

`Cc1cc(Nc2nc(-c3ccccc3)nc3ccccc23)n[nH]1`: the residual activity – broadly, the signal under treatment as a percentage of the control signal – was 103% in [1]; 67% in experiment [2]; 23% in experiment [3]; 4% in [4]; 27% in experiment [5]; 5% in experiment [6]. Also, the residual activity was 17% in experiment [7]; 1% in experiment [8]; 102% in [9]; 64% in experiment [10]; 26% in experiment [11]; 112% (inactive) in experiment [12]. Besides, the residual activity in [13] came to 107%; in experiment [14] it was 110%; in experiment [15], 104%.
`Nc1cccc(-c2cc3c(Oc4cccc(O)c4)ncnc3[nH]2)c1`: the residual activity in experiment [1] is 86%; in experiment [2], 45%; in experiment [3], 4%; in experiment [4], 1%; in experiment [5], -3%; in experiment [6] it was -1%. In addition, the residual activity came out at 99% in experiment [7]; 124% in experiment [8]; 83% in experiment [16]; 64% in experiment [17]; 88% in experiment [10]; 57% in [11]. The residual activity came to 99% in experiment [13]; 80% in experiment [18]; 51% in experiment [19]; 99% in experiment [14]; 54% in [15].
`O=C1Nc2cc(Br)ccc2/C1=C1/Nc2ccccc2/C1=N\O`: the residual activity in experiment [20] is 88%; in experiment [1], 68%; in [2], 49%; in experiment [3], 6%; in experiment [4], 1%; in experiment [5] it was 1%. Also, the residual activity in experiment [6] came to 2%; in experiment [7] it was 112%; in experiment [8] it was 127%; in [9] it was 99%; in experiment [16], 76%; in experiment [17], 74%. Also, the residual activity was 87% in [10]; 75% in [11]; 110% (inactive) in experiment [12]; 112% in experiment [13]; 90% in experiment [18]; 100% in experiment [19]. Also, the residual activity in experiment [14] amounted to 101%; in [15], 95%.

The values are drawn from ChEMBL document CHEMBL2218924, “A broad activity screen in support of a chemogenomic map for kinase signalling research and drug discovery” (Biochem J, 2013).
